Out of some 310,000 compounds screened, about 14,000 (4.5%) showed an effect of 50% or more. Effects have a minus sign here. Shown is part of a subset that was picked to be rich in strong results.
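Further: peak tail current of the secondary pulse compared with the same well before compound.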

human ether-à-go-go-related gene (hERG) potassium channel, sequence (Q12809 whole entry, looked up): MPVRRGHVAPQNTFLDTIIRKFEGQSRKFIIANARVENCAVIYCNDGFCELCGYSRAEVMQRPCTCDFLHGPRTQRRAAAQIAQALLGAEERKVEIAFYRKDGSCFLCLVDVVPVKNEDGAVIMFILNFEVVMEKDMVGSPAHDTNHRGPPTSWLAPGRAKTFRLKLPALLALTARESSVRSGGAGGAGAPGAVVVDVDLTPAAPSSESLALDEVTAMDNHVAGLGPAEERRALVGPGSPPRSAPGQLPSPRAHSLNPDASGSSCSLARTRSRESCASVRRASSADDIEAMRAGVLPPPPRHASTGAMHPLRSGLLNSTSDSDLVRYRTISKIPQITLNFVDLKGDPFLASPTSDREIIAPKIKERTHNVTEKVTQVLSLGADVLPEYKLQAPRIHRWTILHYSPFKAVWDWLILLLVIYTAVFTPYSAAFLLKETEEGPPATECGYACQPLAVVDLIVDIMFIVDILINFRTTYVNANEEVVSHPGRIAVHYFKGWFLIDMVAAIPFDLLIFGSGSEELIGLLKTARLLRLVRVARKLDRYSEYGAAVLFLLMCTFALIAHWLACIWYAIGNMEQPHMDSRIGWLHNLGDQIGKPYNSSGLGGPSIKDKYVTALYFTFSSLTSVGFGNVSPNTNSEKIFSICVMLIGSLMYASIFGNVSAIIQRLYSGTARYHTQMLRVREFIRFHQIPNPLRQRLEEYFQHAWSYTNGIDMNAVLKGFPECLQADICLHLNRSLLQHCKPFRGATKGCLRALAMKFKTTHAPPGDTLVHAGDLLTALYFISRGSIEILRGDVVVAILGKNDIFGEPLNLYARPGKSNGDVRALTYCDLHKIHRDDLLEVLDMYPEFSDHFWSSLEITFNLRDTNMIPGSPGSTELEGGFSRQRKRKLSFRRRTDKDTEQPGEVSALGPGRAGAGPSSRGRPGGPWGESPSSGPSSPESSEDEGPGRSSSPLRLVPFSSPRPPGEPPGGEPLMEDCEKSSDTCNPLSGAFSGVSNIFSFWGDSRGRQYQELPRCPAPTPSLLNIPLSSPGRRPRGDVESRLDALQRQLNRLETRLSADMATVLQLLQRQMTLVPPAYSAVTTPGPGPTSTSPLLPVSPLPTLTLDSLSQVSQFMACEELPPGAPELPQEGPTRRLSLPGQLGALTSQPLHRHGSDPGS

This assay concerns the target human ether-à-go-go-related gene (hERG) potassium channel (human, UniProt Q12809). Nature of the assay: primary screen, population patch clamp on CHO cells stably expressing hERG; higher = less effect of the substance.
With `CC(=O)Nc1ccc(-c2cc(C(=O)O)c3ccccc3n2)cc1`, the “hERG current change (%, negative = inhibition) at 10uM” value is listed as 17.2%.
Turning to `Cc1ccc(C(=O)N/C(=C/c2ccccc2)C(=O)NCc2ccncc2)cc1`, the “hERG current change (%, negative = inhibition) at 10uM” value is -65.2%.
The same measure for `Cc1cc(F)ccc1NC(=O)c1ccc(NS(=O)(=O)c2cc(C(C)(C)C)ccc2C)cc1`: 0.887%; for `Cl.O=C(c1ccccc1)C(CCC(CN1CCOCC1)C(=O)c1ccccc1)CN1CCOCC1` (stereo not drawn): -7.92%; for `CCOc1ccc2nc(CN3CCN(Cc4ccsc4)C(CCO)C3)ccc2c1` (stereo not drawn): -47%.
The same measure for `Cc1ccc(C2(CCN)CCOC(C(C)C)C2)cc1` (stereo not drawn): 17%; for `COc1cc2c(C(=O)NCCCN3CCN(c4cccc(Cl)c4)CC3)cn(C)c(=O)c2cc1OC`: -46%; for `CCc1ccc2nc(N3CCC(C(=O)N4CCC5(CC4)OCCO5)CC3)sc2c1`: -42.5%.
In the case of `COc1ccc(C2=NN(C(=O)CCC(=O)O)C(c3ccc(Br)cc3)C2)cc1` (stereo not drawn), the “hERG current change (%, negative = inhibition) at 10uM” value is recorded as 29.9%.
The same measure for `Cc1cccc(OCC(=O)Nc2ccccc2N2CCN(C)CC2)c1`: -51.2%; for `COc1cccc(CN2CCC(n3nccc3NC(=O)CCOc3ccccc3)CC2)c1`: -62%; for `CCOc1ccc(OCCN(C)Cc2ccccc2)cc1.O=C(O)C(=O)O`: -45.8%.
Then `CCOC(=O)c1c(NC(=O)CN2CCOCC2)sc2c1CCCC2=O`, with -6.33%; and `COc1ccc(/C=N/Nc2cc(C)nc3ccc(Br)cc23)cc1`, with -35.1%.
Then `CCn1c(SCC(=O)N/N=C/C=C/c2ccccc2[N+](=O)[O-])nnc1-c1ccc(Cl)cc1`, with -15.6%; and `COc1ccc(NC(=O)CNS(=O)(=O)c2ccccc2)cc1Cl`, with 4.28%; and `CCc1ccc(NC(=O)c2cc(-c3ccc(OC)cc3)on2)cc1`, with -0.467%.
Consider `CC1CCN(C(=O)c2cc3c(=O)n4ccccc4nc3s2)CC1`, for which the “hERG current change (%, negative = inhibition) at 10uM” value is given as 18.7%.
The same measure for `O=C(CCN1C(=O)/C(=C/c2ccccc2F)SC1=S)NCCc1ccc(O)cc1`: 14.1%; for `O=C(CCc1nc2ccccc2c(=O)[nH]1)Nc1cc(C(F)(F)F)ccc1N1CCOCC1`: -35.3%; for `Cc1noc(C)c1C(=O)N1CCN(C(=O)c2sc3cc(Cl)ccc3c2Cl)CC1`: -47.4%.
The same measure for `O=C(NCc1ccncc1)/C(=N/O)c1ccccc1`: 18.7%.
The same measure for `COC(=O)Nc1ccc(OC)c(OC)c1`: 4.01%.
On to `O=C(/C=C\Nc1cccc(F)c1)c1cccs1`, for which the “hERG current change (%, negative = inhibition) at 10uM” value turned out to be 11.7%.
Then `COc1cc(Cl)ccc1OCc1cc(C(=O)N(C)CC2CCCCO2)no1` (stereo not drawn), with -18.7%; and `Cn1c(N)c(C(=O)COC(=O)/C=C/c2ccc(Cl)cc2)c(=O)n(C)c1=O`, with -43.3%; and `Cc1ccc(-n2nc3c(=O)n(CC(=O)NC(C)CCc4ccccc4)nc(C)c3c2C)cc1` (stereo not drawn), with 6.77%.
The same measure for `COc1nc(N=C(N)N)nc2c(C)cccc12`: -2.93%; for `COc1ccccc1NC(=O)CN1CCN(Cc2ccccc2)CC1`: -67.6%.
As to `Cc1cc(NC(=O)COc2ccc(F)c(Cl)c2)no1`, the “hERG current change (%, negative = inhibition) at 10uM” value is 17.7%.
Then `CC(=O)N1CCN(c2ccc(NC(=O)c3ccccc3C)cc2)CC1`, with -0.597%; and `Cc1cccc(NC(=O)COc2cccc3c2CCN(Cc2ccccc2)C3=O)c1C`, with -5.8%.
The same measure for `Cc1ccc(-n2nc(C)c3c(C)c(CCC(=O)Nc4ccc(CN5CCCC5)cc4)c(C)nc32)cc1`: -60.2%; for `Cc1cc(OCCCN2CCCC2)ccc1Cl`: -42.9%; for `COc1ccc(OC)c(CN2CCN(C(=O)CNC(=O)c3cc(C)cc(C)c3)CC2)c1`: -42.7%.
The same measure for `O=C(NCCN1C(=O)S/C(=C\c2cccnc2)C1=O)c1ccc(S(=O)(=O)N2CCCC2)cc1`: -11.3%; for `COc1ccc(-n2c(Cc3ccccc3)nnc2SCc2ccc([N+](=O)[O-])cc2)cc1`: -68.4%; for `CCCC(C)NC(=O)COC(=O)c1ccc(Cl)c(S(N)(=O)=O)c1` (stereo not drawn): 8.02%.
Take `Cc1oc(-c2cccc(Cl)c2)nc1CN1CCCC(C(=O)NCCCN2CCOCC2)C1` (stereo not drawn): the “hERG current change (%, negative = inhibition) at 10uM” value came to -28.1%.
The same measure for `Cc1cccc(Cn2c(N3CCc4ccccc4C3)nc3c2c(=O)[nH]c(=O)n3C)c1`: -4.89%; for `O=C(Nc1nnc(CCN2CCCCC2)s1)c1ccc(Br)cc1`: -51.4%; for `CCOc1c(N2CCCCC2)c(=O)c1=O`: 0.507%.
The same measure for `Cc1nn(C(=O)c2ccco2)c(C)c1Sc1ccc(Br)cc1`: -4.64%; for `CCN(Cc1nc2cc(OC)c(OC)cc2c(=O)[nH]1)C(=O)c1ccc(S(=O)(=O)N(C)C)cc1`: 4.07%; for `CC(=O)N1CCN(c2ccc(Oc3ccc([N+](=O)[O-])c(C(F)(F)F)c3)cc2)CC1`: -59.9%.
Regarding `O=C(Cc1ccccc1)Nc1c2c(nn1-c1cccc(Cl)c1)CS(=O)(=O)C2`, the “hERG current change (%, negative = inhibition) at 10uM” value is recorded as -76.2%.
Then `CCC(C)NC(=O)CCC(=O)Nc1ccc2nc(N3CCOCC3)cc(C)c2c1` (stereo not drawn), with 2.55%; and `Cn1c(O)c(N=NC(=O)Cn2c(C(F)(F)F)nc3ccccc32)c2ccccc21`, with 6.02%; and `CN(C)S(=O)(=O)N1CCN(c2ccc(Cl)cc2)CC1`, with -14.4%.
Regarding `c1ccc(CSc2nnc(-c3ccccn3)n2-c2ccccc2)cc1`, the “hERG current change (%, negative = inhibition) at 10uM” value was -10.6%.
Then `Cc1cc(C)cc(N(CC(=O)NCC2CCCO2)C(=O)CCC(=O)Nc2nccs2)c1` (stereo not drawn), with 12.8%; and `COc1ccc(CCN(C(=O)c2ccc(F)cc2)C2=CC3CCC(C2)N3C)cc1OC.Cl` (stereo not drawn), with -46.6%; and `CN1CCN(CCn2c(=S)[nH]c3ccccc3c2=O)CC1`, with 6.07%.
As to `CN(C(=O)CSc1nnc(-c2ccc(Cl)cc2)n1CC1CCCO1)C1CCS(=O)(=O)C1` (stereo not drawn), the “hERG current change (%, negative = inhibition) at 10uM” value was found to be -0.671%.

The record behind these values is publication PMC4336329 (PLoS ONE, 2015).
